HTT ATP protect: cytoprotection in Huntington HTT-Q103 PC12 cell model; PC12 HTT-Q103 induced, cytoprotection, ATP luminescence, 40 h; Potency, µM (titrated, usually from 56.4 µM), most hits filed as activators; actives 0.14% (n = 230,000); further: nearly all actives have a fitted effect of over 45% in size
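Huntington model: PC12 line, ecdysone-inducible HTTQ103 exon1–GFP, tebufenozide 100 nM. Test articles in a dose series. Endpoint luminescence from cellular ATP.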
ALDH1A1 inh: inhibitors of human aldehyde dehydrogenase 1A1 | Purified ALDH1A1, NADH fluorescence, propionaldehyde substrate | P00352 | Potency, µM (titrated, usually from 75.3 µM), usual class: inhibitors | actives 7.3% (n = 220,000) | AID 1030; active means well fitted inhibition curve with a large enough effect, not every such curve was filed as active; inconclusive means small, poorly fitted or top-dose-only effect, or another doubt; inactive means no such curve, though single readings can be large or run the other way
Target sequence (P00352 whole entry, looked up): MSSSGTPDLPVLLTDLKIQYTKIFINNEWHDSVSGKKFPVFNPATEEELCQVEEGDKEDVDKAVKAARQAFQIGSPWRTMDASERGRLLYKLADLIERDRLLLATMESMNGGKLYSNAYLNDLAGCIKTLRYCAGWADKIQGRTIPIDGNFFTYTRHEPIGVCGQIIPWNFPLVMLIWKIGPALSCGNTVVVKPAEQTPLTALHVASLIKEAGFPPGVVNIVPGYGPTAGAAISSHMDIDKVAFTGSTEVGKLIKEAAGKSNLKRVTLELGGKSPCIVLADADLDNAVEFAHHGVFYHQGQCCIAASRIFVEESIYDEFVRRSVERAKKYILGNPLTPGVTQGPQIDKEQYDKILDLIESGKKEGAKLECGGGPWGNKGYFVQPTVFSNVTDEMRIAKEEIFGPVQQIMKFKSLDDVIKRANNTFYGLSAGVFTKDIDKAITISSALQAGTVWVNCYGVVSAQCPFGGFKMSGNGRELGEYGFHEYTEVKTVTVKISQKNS
HPGD block: HPGD (human) dehydrogenase inhibition; actives 4.3% (n = 150,000); Potency, µM, usual class: inhibitors; P15428; purified HPGD, NADH fluorescence kinetic, PGE2 substrate; AID 894; active means well fitted inhibition curve with a large enough effect, not every such curve was filed as active; inconclusive means small, poorly fitted or top-dose-only effect, or another doubt; inactive means no such curve, though single readings can be large or run the other way
Target sequence (P15428 whole entry, looked up): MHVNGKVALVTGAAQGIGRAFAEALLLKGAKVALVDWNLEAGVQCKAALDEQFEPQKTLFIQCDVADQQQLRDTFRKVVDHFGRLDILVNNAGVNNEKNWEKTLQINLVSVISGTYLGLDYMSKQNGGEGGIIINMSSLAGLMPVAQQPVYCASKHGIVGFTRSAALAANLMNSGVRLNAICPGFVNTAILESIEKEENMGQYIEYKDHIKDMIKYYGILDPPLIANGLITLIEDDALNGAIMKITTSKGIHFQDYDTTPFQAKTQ
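20 nM HPGD preincubated 15 min at room temperature with compound in 50 mM Tris-HCl pH 8, 0.01% Tween 20. Started with 1 mM NAD+ and 30 uM prostaglandin E2; NADH fluorescence (360/450 nm) read 5 times over 30-s intervals, last minus first.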
Lamin A splicing: changes lamin A minigene splicing in HeLa cells. HeLa LMNA splicing GFP/RFP minigene ratio, 48 h. Potency, µM (top dose mostly 46.1 µM), actives largely listed as inhibitors. actives 0.01% (n = 200,000). AID 1487; active means well fitted inhibition curve with a large enough effect in the signal ratio, with a control signal flat, not every such curve was filed as active; inconclusive means small, poorly fitted or top-dose-only effect, or effect the other way, or a change in a side signal; the % refers to the signal ratio
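S3 HeLa cells stably expressing lamin A-EGFP splicing minigene plus DsRed2, 600 cells/well, 48 h compound exposure at 37C. Laser-scanning cytometry; analysed as GFP (500-530 nm)/RFP (575-640 nm) total intensity ratio; 0.5% DMSO vehicle.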
HTT aggregate: reduces HttQ103-GFP aggregates in PC12 cells | PC12 HttQ103-GFP aggregates, Acumen cytometry, 40 h | Potency, µM (doses to about 46.1 µM), hits mostly inhibitors | actives 1.1% (n = 220,000) | AID 1688; further: nearly all actives have a fitted effect of over 60% in size
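Quantitative HTS on tebufenozide-induced (100 nM) PC12 cells stably expressing polyQ103 Huntingtin exon 1–GFP. Reduction of bright GFP aggregates, detected by laser scanning cytometry after lysis, identified actives across the titration.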
Of the large screens only hits and unclear results are named; the others gave an inactive call; ! = not active in a repeat. In the library only some 8.8% were active in any assay of this set; here they are far more common. Unless noted, the call rests on the fitted dose curve; in most records, active means well fitted curve in the direction sought with a large enough effect; inconclusive means small, poorly fitted or top-dose-only effect, or another doubt; inactive means no such curve, though single readings can be large; an effect the other way counts as inactive or inconclusive.

Cc1ncoc1C(=O)N1CCCC(C(=O)c2cccc(C(F)(F)F)c2)C1 (stereo not given)	Lamin A splicing inconclusive (no result: HPGD block)
Cc1cc(C)c(NC(=O)C2CCCN2CCOC(=O)c2ccccc2)c(C)c1 (stereo not given)	ALDH1A1 inh inconclusive
CCOc1ccccc1C(=O)N1CCC(n2nnc3cc(C(F)(F)F)ccc32)CC1	ALDH1A1 inh 28µM, HTT aggregate inconclusive
C/C(Cn1cnc([N+](=O)[O-])n1)=N/NC(=O)COc1ccccc1Cl	ALDH1A1 inh 14µM
Cc1ccc(Cl)cc1NC(=O)c1cc(-c2ccc3c(c2)OCCO3)on1	none (no result: HTT ATP protect, ALDH1A1 inh, HPGD block, HTT aggregate)
O=C1CC(c2ccco2)CC(O)=C1C=Nc1cc(Cl)ccc1Cl (stereo not given)	ALDH1A1 inh inconclusive, HTT aggregate inconclusive
CCCC/S(CC1CC1(Cl)Cl)=N\S(=O)(=O)c1ccc(C)cc1 (stereo not given)	ALDH1A1 inh inconclusive
CCOC(=O)C1(CCCc2ccccc2)CCN(C(=O)CCN2CCCCC2=O)CC1	ALDH1A1 inh 4.47µM (no result: HPGD block, Lamin A splicing)
CCN(CCCCN1C(=O)c2ccccc2C1=O)c1ccc2c(c1)C(=O)N(C)C2=O	ALDH1A1 inh inconclusive, HPGD block 10µM
Cc1ccc(CSC2=Nc3ccccc3C3=NC(CCC(=O)NC4CCCCC4)C(=O)N23)cc1 (stereo not given)	none (no result: HTT ATP protect, ALDH1A1 inh, HPGD block, HTT aggregate)
CC(C)(C)c1ccc(NS(=O)(=O)c2ccc(N)cc2)cc1	none (no result: Lamin A splicing)
Cc1ncoc1C(=O)N1CCCC(C(=O)c2ccc(-c3ccccc3)c(F)c2)C1 (stereo not given)	ALDH1A1 inh inconclusive, Lamin A splicing inconclusive, HTT aggregate inconclusive (no result: HPGD block)
CCCCC(CC)C(=O)N1CCN(C(=O)c2ccco2)CC1 (stereo not given)	ALDH1A1 inh 25.1µM (no result: HPGD block)
COc1ccc(-c2nc(CCNC(=O)c3cccs3)cs2)cc1OC	none (no result: HTT ATP protect, ALDH1A1 inh, HPGD block, HTT aggregate)
C[N+]1(C)CCC(=C2c3ccccc3CC(=O)c3sccc32)CC1	HTT ATP protect inconclusive, ALDH1A1 inh 7.1µM, HPGD block inconclusive
O=C(NCc1ccco1)C1CCCN(S(=O)(=O)c2ccc(-n3cnnn3)cc2)C1 (stereo not given)	ALDH1A1 inh 25µM
Cc1ccccc1CN1C(=O)c2ccccc2Sc2ccc(C(=O)NCc3ccccc3)cc21	none (no result: HTT ATP protect, ALDH1A1 inh, HPGD block, HTT aggregate)
CCn1c(=O)cc(SCC(=O)N2CCC(C)CC2)c2ccccc21	ALDH1A1 inh 20µM, HPGD block 5µM
CN1CCN(c2ncc3nc(-c4cccs4)c(=O)n(CCc4ccccc4)c3n2)CC1	ALDH1A1 inh inconclusive (no result: HPGD block, HTT aggregate)
C[C@@H](c1ccccc1)N1C(=O)[C@H]2[C@H]3[C@H](O)[C@H](O)C/C(=N/OCc4ccccc4)[C@@H]3CC[C@@H]2C1=O	none (no result: HPGD block, Lamin A splicing, HTT aggregate)
Cc1ccc(NS(=O)(=O)c2ccc(Br)s2)cc1S(=O)(=O)N1CCOCC1	ALDH1A1 inh 11.2µM, HTT aggregate inconclusive (no result: HPGD block, Lamin A splicing)
CCN1C(=O)N(C)[C@@H](c2ccccc2)C(C(C)=O)=C1C	Lamin A splicing inconclusive (no result: HTT aggregate)
CN(C)/C=C/C(=O)c1cccc(Cl)c1	ALDH1A1 inh inconclusive, HPGD block 25µM, HTT aggregate inconclusive
CCN(CC)C(=O)C1CCCN(c2ccc([N+](=O)[O-])cc2)C1 (stereo not given)	ALDH1A1 inh 20µM (no result: HPGD block, Lamin A splicing)
COc1ccc(OCC(=O)NNc2c3ccccc3nc3ccccc23)cc1	Lamin A splicing inconclusive, HTT aggregate 11.2µM
CCOC(=O)c1ccc(N2C(=O)CC(NC3CCN(C(=O)c4ccc(F)cc4)CC3)C2=O)cc1 (stereo not given)	ALDH1A1 inh 14µM
COc1cc(/C=N/NC(=S)Nc2cccc(C(=O)O)c2)cc(OC)c1OC	ALDH1A1 inh 14µM, Lamin A splicing inconclusive
CCNc1nc(NC(C)C)nc(N(C#N)Cc2ccccc2)n1	ALDH1A1 inh 1.8µM
CN(C)/C=C/C(=O)c1cccc(C(F)(F)F)c1	ALDH1A1 inh inconclusive (no result: HPGD block, Lamin A splicing)
O=C1C2C3C=CC(C3=C(c3ccccc3)c3ccccc3)C2C(=O)N1Cc1ccccc1 (stereo not given)	ALDH1A1 inh 1.1µM, HPGD block 40µM, Lamin A splicing inconclusive
COc1cc(S(=O)(=O)N2CCCCC2)c(OC)cc1Br	none (no result: HPGD block, Lamin A splicing)
CCCn1c(CN2CCN(c3cccc(Cl)c3)CC2)nc2c1c(=O)n(C)c(=O)n2C	ALDH1A1 inh inconclusive, HTT aggregate 5.6µM
CC1CC(C)CN(C(=O)c2ccc3c(c2)N(Cc2ccccc2)CCS3)C1 (stereo not given)	HTT ATP protect inconclusive, ALDH1A1 inh inconclusive, HPGD block inconclusive, HTT aggregate inconclusive
CN1CCN(C(c2ccccn2)c2cc(Cl)c3cccnc3c2O)CC1 (stereo not given)	ALDH1A1 inh 10µM, Lamin A splicing inconclusive, HTT aggregate inconclusive (no result: HPGD block)
CC(C)(C)c1ccc(S(=O)(=O)Nc2ccc(Cc3ccncc3)cc2)cc1	ALDH1A1 inh 1.12µM, Lamin A splicing inconclusive, HTT aggregate inconclusive
CO[C@@H]1/C=C\CC(=O)N2CCC[C@@H]2C(=O)OC[C@@H](C)C(=O)OC[C@H]1C	HTT ATP protect inconclusive (no result: HPGD block, Lamin A splicing, HTT aggregate)
Cc1ccccc1NC(=O)Nc1ccccc1C(N)=O	none (no result: HPGD block, Lamin A splicing)
Cc1ccc(-c2nn3nnnc3c3ccccc23)cc1C	ALDH1A1 inh 7.08µM
CCOC(=O)c1ccc(N2C(=O)C=CC2=O)cc1	ALDH1A1 inh 0.063µM, HPGD block 1.4µM, Lamin A splicing inconclusive, HTT aggregate 22µM
CCOC(=O)c1[nH]c2c(c1-c1ccccc1)C(=O)CC(c1ccc(OCC)cc1)C2 (stereo not given)	none (no result: HTT ATP protect)
CN(C)S(=O)(=O)c1ccc(N2CCCC2)c(C(=O)N2CCN(c3ccc([N+](=O)[O-])cc3)CC2)c1	ALDH1A1 inh 14.1µM (no result: HPGD block)
Cc1ccc(-n2c([O-])nc(-[n+]3ccccc3)c2C=O)cc1	ALDH1A1 inh 8.9µM
CCN(CC)S(=O)(=O)c1ccc(NS(=O)(=O)c2cccs2)cc1	ALDH1A1 inh inconclusive (no result: HPGD block, Lamin A splicing)
CCOC(=O)CNC(=O)C1c2ccccc2C(=O)N(c2ccc(OC)cc2)C1c1ccc(OC)cc1 (stereo not given)	ALDH1A1 inh 28.2µM
CCC(=O)N1CCc2cc(Br)cc(S(=O)(=O)NCCc3cccc(C)c3)c21	none (no result: HTT ATP protect, ALDH1A1 inh, HPGD block, HTT aggregate)
Oc1c(C(c2ccccn2)N2CCC(Cc3ccccc3)CC2)cc(Cl)c2cccnc12 (stereo not given)	ALDH1A1 inh 5.62µM, HTT aggregate inconclusive (no result: HPGD block, Lamin A splicing)
OCCNc1nc(-c2ccccc2)c2cc(Cl)ccc2n1	ALDH1A1 inh inconclusive (no result: HPGD block, Lamin A splicing)
COc1cc(NC(=O)C2CCCN2S(=O)(=O)c2cccc3cccnc23)cc(OC)c1OC (stereo not given)	none
O=C(N/N=C/c1cn(-c2ccccc2)nc1-c1cc2ccccc2o1)c1cccnc1	ALDH1A1 inh inconclusive, HPGD block inconclusive, Lamin A splicing inconclusive
CCOC(=O)CCSc1nc(C)c2ccccc2n1	none
Cc1ccc(C)c(OCCOCCN2CC(C)OC(C)C2)c1C (stereo not given)	ALDH1A1 inh 16µM
Cc1cccc(NC2SC(=O)N(c3ccccc3)C2=O)c1 (stereo not given)	ALDH1A1 inh 1.26µM
COc1ccc(NC(=O)/C=C/C(=O)O)c([N+](=O)[O-])c1	ALDH1A1 inh 19µM (no result: HPGD block, Lamin A splicing)
Cc1ccc(N2CCN(C(=S)c3ccc(N(C)C)cc3)CC2)cc1	ALDH1A1 inh 7.9µM, HPGD block 25µM, Lamin A splicing inconclusive, HTT aggregate inconclusive
CCC(=O)NC(c1ccco1)c1cc(Cl)c2cccnc2c1O (stereo not given)	Lamin A splicing inconclusive (no result: HPGD block)
O=C(CSCc1ccccc1)NNC(=S)Nc1cccc(Cl)c1Cl	ALDH1A1 inh 3.55µM, HTT aggregate inconclusive
COc1ccc(O)c(/C=N/NC(=S)Nc2cccnc2)c1	ALDH1A1 inh inconclusive, HTT aggregate 13µM (no result: HPGD block)
CCOc1ccccc1NC(=O)C(OC(=O)C1CC1)c1ccccc1 (stereo not given)	none (no result: ALDH1A1 inh, HPGD block, Lamin A splicing)
CCOC(=O)C1(CCCc2ccccc2)CCN(C(=O)c2cc(C)nc(C)n2)CC1	ALDH1A1 inh inconclusive, Lamin A splicing inconclusive (no result: HPGD block)

Screens (PubChem BioAssay)
